The record followed here is PubChem BioAssay (NCATS).

Records with an inconclusive call do not appear. Where a call stands in place of a potency, no number is given. Active and inactive are the calls of the source. Calls follow the shape of the dose curve; as a rule, active = well fitted curve in the direction sought with a large enough effect; inconclusive = small, poorly fitted or top-dose-only effect, or another doubt; inactive = no such curve, though single readings can be large; an effect the other way counts as inactive or inconclusive.

One test deals with Zika virus NS2B-NS3 protease. The test can be described thus: Primary screen GU AMC qHTS for Zika virus inhibitors (AID 1347154). Also: nearly all actives have a fitted effect of over 70% in size. Conditions: Zika NS2B-NS3 unlinked protease, AMC fluorogenic substrate; series mostly up to 54.1 µM. Summed up:
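Fluorogenic AMC-substrate cleavage by noncovalent NS2B-NS3 protease complex (25 nM, pH 8.0 Tris buffer with Tween 20) followed for 15 minutes at room temperature (~20% conversion). Percent inhibition from ex340/em450 signal change, fitted by 4-parameter Hill equation.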
`CC[C@H](NC(C)C)[C@H](O)c1ccc(O)c2[nH]c(=O)ccc12`: the Potency entry is “inactive”.

For `OC(Cn1cncn1)(Cn1cncn1)c1ccc(F)cc1F`, the Potency entry is “inactive”.

With `CN(Cc1cc(Br)cc(Br)c1N)C1CCCCC1`, the Potency entry is “inactive”.

Regarding `CC(C)OC(=O)C(C(=O)OC(C)C)=C1SC=CS1`, the Potency entry is “inactive”.

Turning to `N[C@@H](C(=O)N[C@@H]1C(=O)N2C(C(=O)O)=C(Cl)CS[C@H]12)c1ccccc1`, the Potency result was “inactive”.

With `CO[C@@H]1[C@@H](OC(N)=O)[C@@H](O)[C@H](Oc2ccc3c(O)c(NC(=O)c4ccc(O)c(CC=C(C)C)c4)c(=O)oc3c2C)OC1(C)C`, the Potency result was “inactive”.

As for `COC(c1ccccc1)(c1ccccc1)[C@H](Oc1nc(C)cc(C)n1)C(=O)O`, the Potency entry was “inactive”.

With `Cc1onc(-c2ccccc2Cl)c1C(=O)N[C@@H]1C(=O)N2[C@@H]1SC(C)(C)[C@@H]2C(=O)O`, the Potency result is “inactive”.

In the case of `CC(=O)Oc1ccccc1C(=O)Nc1ncc([N+](=O)[O-])s1`, the Potency result is “inactive”.

On to `Cc1ccnc2c1NC(=O)c1cccnc1N2C1CC1`, for which the Potency result is “inactive”.

For `CCCOc1ccc(C(=O)OCCN(CC)CC)cc1N`, the Potency entry is “inactive”.

`CC1=NN(c2ccccc2)C(=O)C1`: the Potency entry is “inactive”.

As for `Cc1oc(=O)oc1CN1CCN(c2cc3c(cc2F)c(=O)c(C(=O)O)c2n3C(C)S2)CC1` (stereo not given), the Potency entry is “inactive”.

With `CCCCc1oc2ccc(NS(C)(=O)=O)cc2c1C(=O)c1ccc(OCCCN(CCCC)CCCC)cc1`, the Potency entry is “inactive”.

As to `COc1cccc(N(C)C(=S)Oc2ccc3c(c2)CCCC3)n1`, the Potency entry was “inactive”.

On to `NCCCC(O)(P(=O)(O)O)P(=O)(O)O`, for which the Potency entry is “inactive”.

`O=C(O)c1cccnc1`: the Potency result was “inactive”.

Take `CC1(C)[C@H](C(=O)O)N2C(=O)C[C@H]2S1(=O)=O`: the Potency entry is “inactive”.

Consider `O=S(=O)(c1cccc2cnccc12)N1CCCNCC1`, for which the Potency entry was “inactive”.

On to `O=C(N[C@H](CO)[C@H](O)c1ccc([N+](=O)[O-])cc1)C(Cl)Cl`, for which the Potency entry was “inactive”.

On to `O=C(O)CCn1c2c(c3ccccc31)C[C@H](NS(=O)(=O)c1ccc(F)cc1)CC2`, for which the Potency result was “inactive”.

Take `O=C(O)CSCC(=O)NC1CCSC1=O` (stereo not given): the Potency entry is “inactive”.

Turning to `Cc1nnc(C(=O)NC(C)(C)c2nc(C(=O)NCc3ccc(F)cc3)c(O)c(=O)n2C)o1`, the Potency result is “inactive”.

Consider `COCCCOc1cc(C[C@@H](C[C@H](N)[C@@H](O)C[C@H](C(=O)NCC(C)(C)C(N)=O)C(C)C)C(C)C)ccc1OC`, for which the Potency entry was “inactive”.

Turning to `O=P(O)(O)C(O)(Cc1cccnc1)P(=O)(O)O`, the Potency entry is “inactive”.

With `CCCc1cc(C(N)=S)ccn1`, the Potency result is “inactive”.

As for `CC(C)Cn1cnc2c(N)nc3ccccc3c21`, the Potency result is “inactive”.

On to `CCN[C@H]1C[C@H](C)S(=O)(=O)c2sc(S(N)(=O)=O)cc21`, for which the Potency entry is “inactive”.

As to `COc1cc2ncnc(Nc3cccc(Cl)c3)c2cc1OC`, the Potency result is “inactive”.

Turning to `CCOC(=O)c1ccc(OC(=O)CCCCCN=C(N)N)cc1`, the Potency entry is “inactive”.

`C[C@@H](NCCCc1cccc(C(F)(F)F)c1)c1cccc2ccccc12`: the Potency result was “inactive”.

Consider `CC[C@H](C)C(=O)O[C@H]1C[C@@H](C)C=C2C=C[C@H](C)[C@H](CC[C@@H]3C[C@@H](O)CC(=O)O3)[C@H]21`, for which the Potency result was “inactive”.

On to `Cc1c(-c2ccc(O)cc2)n(Cc2ccc(OCCN3CCCCCC3)cc2)c2ccc(O)cc12`, for which the Potency result is “inactive”.

As for `Cc1cccc(Nc2ccncc2S(=O)(=O)NC(=O)NC(C)C)c1`, the Potency result was “inactive”.

For `CN(C)CCc1c[nH]c2ccc(C[C@H]3COC(=O)N3)cc12`, the Potency result is “inactive”.

Regarding `CC(N)C12CC3CC(CC(C3)C1)C2` (stereo not given), the Potency entry is “inactive”.

For a further test, the system named is Zika virus NS2B-NS3 protease (unlinked complex). The experiment in a line: Primary screen GU Rhodamine qHTS for Zika virus inhibitors: Unlinked NS2B-NS3 protease assay (AID 1347159). Also: nearly all actives have a fitted effect of over 60% in size. As to conditions: Recombinant ZIKV NS2B-NS3 protease, Rhodamine110 substrate fluorescence; series mostly up to 107 µM. The procedure, abridged: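 Unlinked NS2B/NS3, 25 nM; Rhod110 peptide, 1.5 microM; compounds, up to 114 microM. Reaction run 15 min at RT in 10 mM Tris-HCl pH 8.0, 0.01% Tween 20; kinetic fluorescence change fitted with a 4-parameter Hill model.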
Consider `Cc1onc(-c2ccccc2Cl)c1C(=O)N[C@@H]1C(=O)N2[C@@H]1SC(C)(C)[C@@H]2C(=O)O`, for which the Potency entry was “inactive”.

In the case of `NC1(c2ccc(-c3nc4ccn5c(=O)[nH]nc5c4cc3-c3ccccc3)cc2)CCC1`, the Potency entry is “inactive”.

On to `CCCCc1oc2ccc(NS(C)(=O)=O)cc2c1C(=O)c1ccc(OCCCN(CCCC)CCCC)cc1`, for which the Potency result was “inactive”.

Consider `CC1(C)[C@H](C(=O)O)N2C(=O)C[C@H]2S1(=O)=O`, for which the Potency entry is “inactive”.

Take `Cc1nnc(C(=O)NC(C)(C)c2nc(C(=O)NCc3ccc(F)cc3)c(O)c(=O)n2C)o1`: the Potency result is “inactive”.

As for `COc1cc2ncnc(Nc3cccc(Cl)c3)c2cc1OC`, the Potency result is “inactive”.

Consider `CC[C@H](C)C(=O)O[C@H]1C[C@@H](C)C=C2C=C[C@H](C)[C@H](CC[C@@H]3C[C@@H](O)CC(=O)O3)[C@H]21`, for which the Potency entry is “inactive”.

In the case of `CN(C)CCc1c[nH]c2ccc(C[C@H]3COC(=O)N3)cc12`, the Potency entry was “inactive”.

A further test has as its system Zika virus NS2B-NS3 protease (linked construct). The experiment in a line: Primary screen NINDS Rhodamine qHTS for Zika virus inhibitors (AID 1347160). Also: nearly all actives have a fitted effect of over 55% in size. As to conditions: purified NS2B-NS3 protease, Rhodamine110 substrate fluorescence; series mostly up to 57.1 µM. Summed up: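 Single-chain NS2B-NS3 protease, 25 nM, pH 8.0; compounds preincubated 15 min. Activity: Rhodamine110 release from 1.5 microM substrate over 15 min, room temperature, data fitted to 4-parameter Hill.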
Take `Cc1onc(-c2ccccc2Cl)c1C(=O)N[C@@H]1C(=O)N2[C@@H]1SC(C)(C)[C@@H]2C(=O)O`: the result was inactive.

`NC1(c2ccc(-c3nc4ccn5c(=O)[nH]nc5c4cc3-c3ccccc3)cc2)CCC1`: the call was inactive.

Turning to `CC1=NN(c2ccccc2)C(=O)C1`, the call was inactive.

Take `CCCCc1oc2ccc(NS(C)(=O)=O)cc2c1C(=O)c1ccc(OCCCN(CCCC)CCCC)cc1`: the outcome was “inactive; activator”.

With `CC1(C)[C@H](C(=O)O)N2C(=O)C[C@H]2S1(=O)=O`, the outcome was inactive.

`O=C(O)CCn1c2c(c3ccccc31)C[C@H](NS(=O)(=O)c1ccc(F)cc1)CC2`: the result was inactive.

Turning to `Cc1nnc(C(=O)NC(C)(C)c2nc(C(=O)NCc3ccc(F)cc3)c(O)c(=O)n2C)o1`, the call was inactive.

Turning to `O=P(O)(O)C(O)(Cc1cccnc1)P(=O)(O)O`, the outcome was “inactive [at 4.91 µM]”.

Turning to `COc1cc2ncnc(Nc3cccc(Cl)c3)c2cc1OC`, the molecule was called inactive.

For the molecule `CC[C@H](C)C(=O)O[C@H]1C[C@@H](C)C=C2C=C[C@H](C)[C@H](CC[C@@H]3C[C@@H](O)CC(=O)O3)[C@H]21`, the outcome was “inactive [at 33.1 µM]”.

With `CN(C)CCc1c[nH]c2ccc(C[C@H]3COC(=O)N3)cc12`, the outcome was inactive.
